High-throughput results as filed in PubChem BioAssay.
CYP2C19 act – activators of human cytochrome P450 2C19 | 96,000 tested, under 10 active | activation factor at 5 µM | P33261 | recombinant CYP2C19, luciferin-H EGE luminescence; hits give high values; 0 = fully inhibited enzyme, 1 = untreated enzyme | AID 1025;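 active = activation factor of at least 2 at 5 µM in the primary screen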
Target sequence (P33261 whole entry, looked up): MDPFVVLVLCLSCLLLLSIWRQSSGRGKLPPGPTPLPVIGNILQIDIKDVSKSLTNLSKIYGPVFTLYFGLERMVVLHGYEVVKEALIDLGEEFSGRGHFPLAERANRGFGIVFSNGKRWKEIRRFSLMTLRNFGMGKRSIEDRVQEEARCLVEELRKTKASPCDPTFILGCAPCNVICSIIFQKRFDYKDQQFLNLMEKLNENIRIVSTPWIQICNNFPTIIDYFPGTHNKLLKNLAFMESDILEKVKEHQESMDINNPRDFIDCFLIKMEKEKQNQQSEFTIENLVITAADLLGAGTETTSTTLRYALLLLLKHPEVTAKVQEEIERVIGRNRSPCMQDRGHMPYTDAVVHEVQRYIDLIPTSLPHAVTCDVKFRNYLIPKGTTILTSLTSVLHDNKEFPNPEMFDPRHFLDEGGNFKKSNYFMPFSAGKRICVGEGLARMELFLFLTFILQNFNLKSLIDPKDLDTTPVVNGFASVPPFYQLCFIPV
MRP reversal – MRP-mediated drug resistance reversal. H69AR cells + 2 uM doxorubicin, CellTiter-Glo, 72 h. differential viability (reversal), % at 10 µM. 85,000 tested, 0.04% active;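 active = viability drop by adding the cancer drug above about 55%, with treated viability meeting a 40% cutoff, limit read from the data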;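 also: larger differential means the compound sensitizes cells more to doxorubicin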
CYP2C19 inhib – inhibitors of human CYP2C19 | P33261 | CYP2C19 Supersomes, luciferin-H EGE luminescence, 30 min | inhibition, % at 5 µM | 96,000 tested, 21% active;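 active = CYP2C19 inhibition above a set limit at 5 µM in the primary screen, cut at about 50% in these data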
CYP2C9 act – activators of human CYP2C9; recombinant CYP2C9, luciferin-H conversion, luminescence; hits give high values; factor 1 = untreated enzyme, 0 = blocked; 96,000 tested, 1.4% active; P11712; activation factor at 5 µM;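 active = activation factor of 2 or more for CYP2C9 at a 5 µM dose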
CYP2C9 inhib – blocks human cytochrome P450 2C9 | P11712 | CYP2C9 Supersomes, luciferin-H conversion, luminescence | inhibition, % at 5 µM | 96,000 tested, 20% active;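 active = blocking of liver enzyme CYP2C9 beyond about 50% at 5 µM, limit read from the data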
MRP-1 activ – MRP-1 activation. AID 799. viability increase, % at 10 µM. 140,000 tested, 0.61% active. H69AR cells + doxorubicin, viability rescue, CellTiter-Glo;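 active = viability gain under doxorubicin at or above a set limit, the compound median plus 3 SD, cut at about 4.7% in these data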;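 also: MRP-1 overexpressing cells given doxorubicin 25 µM after compound pretreatment; 18-22 h compound pretreatment then 72 h with doxorubicin before readout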
Numbers stand for hits; . = inactive; / = no result shown. In the library only some 21% were active in any assay of this set; here they are far more common.

SMILES | CYP2C19 act | MRP reversal | CYP2C19 inhib | CYP2C9 act | CYP2C9 inhib | MRP-1 activ
N#CCCn1cnc2c(=S)nc[nH]c21 | . | . | . | . | . | .
Clc1ccc(/C=C/c2nc3ccccc3[nH]2)cc1 | . | / | . | . | . | .
Cc1cc(C)n(-c2ccc(-n3ccnc3)nn2)n1 | . | . | 99.4 | . | . | .
CCOC(=O)c1[nH]c2c(c1C)C(=O)CC(c1ccc(OCC)c(OC)c1)C2 (stereo unspecified) | . | . | 76 | . | 90 | .
COCCNC(C)C(=O)Nc1ccc(Br)cc1 (stereo unspecified) | . | . | . | . | . | .
O=C(NCC(F)(F)F)Nc1ncccn1 | . | . | . | . | . | .
O=C(NCc1cccnc1)c1cccc(C(F)(F)F)c1 | . | . | 89 | . | . | .
Cn1c(=O)c2c(-c3ccccc3)n(N3CCOCC3)cc2n(C)c1=O | . | . | . | . | 55 | .
CCOc1ccc2nc(-c3ccccc3)nc(SCC(=O)Nc3ncc(C)s3)c2c1 | . | / | . | . | . | .
c1cc(CNc2ccc3c(c2)OCCO3)ccn1 | . | . | 73 | . | 62 | .
Cc1ccc(-n2nnnc2SCC(=O)Nc2cccc(NC(=O)c3ccco3)c2)cc1C | . | . | 50 | . | . | .
CCOc1ccc(C(CC(=O)O)NC(=O)c2cccs2)cc1 (stereo unspecified) | / | . | / | / | / | .
Cc1cccc(NS(=O)(=O)c2cccc3cccnc23)n1 | . | . | . | 2.5 | . | .
COc1ccc(NCCNc2ccc(OC)cc2)cc1 | . | / | 56 | . | . | .
O=C1CC(=O)C(n2cncn2)C(c2ccc(Cl)cc2Cl)C1 (stereo unspecified) | . | / | . | . | 74 | .
COC(=O)CCN(C(=O)c1ccc2c(c1)OCO2)c1ccccn1 | . | . | 94 | . | . | .
COC(=O)c1ccccc1NC(=O)/C=C/c1cc(OC)c(OC)c(OC)c1 | . | . | . | . | . | .
O=C(NCc1cccc(C(F)(F)F)c1)C1CC(c2ccccc2[N+](=O)[O-])=NO1 (stereo unspecified) | . | / | . | . | . | .
CCOC(=O)N1CCC(NS(=O)(=O)c2ccc3c(c2)oc(=O)n3C)CC1 | . | . | . | . | . | .
COc1cc(NC(=O)c2nnn(Cc3ccc(SC)cc3)c2N)cc(OC)c1 | . | . | . | . | . | .
Cc1sc2c(c1C)CN(Cc1ccncc1)CN2C(=O)c1ccco1 | . | / | 77 | . | 91 | .
Cc1ccc(CN2C(=O)CCC2C(=O)NCCN2CCN(c3cccc(Cl)c3)CC2)cc1 (stereo unspecified) | / | . | / | / | / | /
COc1ccc(OCC(=O)Nc2ccc(S(=O)(=O)Nc3cc(C)nc(C)n3)cc2)cc1 | . | . | . | . | . | .
CC(=O)N(Cc1ccccc1)c1ncc2c(n1)c(=O)c(C#N)c1ccccn12 | . | . | . | . | . | .
COc1cc2cc(CN(C(=O)Nc3ccccc3)C3CCCC3)c(=O)[nH]c2cc1OC | . | . | . | . | 55.1 | .
SMILES | CYP2C19 act | MRP reversal | CYP2C19 inhib | CYP2C9 act | CYP2C9 inhib | MRP-1 activ
O=C(O)CCN1CC2([N+](=O)[O-])C=CC(=O)C([N+](=O)[O-])(C1)C2CC(=O)c1ccccc1 (stereo unspecified) | / | / | / | / | / | .
CCn1c(SCC(=O)Nc2ccc3c(c2)OCO3)nc2c(c1=O)SC(C)C2 (stereo unspecified) | . | . | 69 | . | 84 | .
COC(=O)c1sc(Nc2ccccc2)nc1C | . | . | 58.3 | . | . | .
CCOc1cc(NC(=S)Nc2ccccc2)c(OCC)cc1NC(=O)c1ccc(OC)cc1 | . | / | . | . | 68.9 | .
COc1ccc(N(CC(=O)NCc2cccs2)S(=O)(=O)c2c(C)nn(C)c2C)cc1 | . | . | 71.5 | . | . | .
COc1cc(/C=C(\C#N)C(=O)Nc2cccnc2)ccc1OC(C)C | / | / | / | / | / | .
CO/N=C/c1cc([N+](=O)[O-])ccc1Sc1ccc(C)cc1 | . | / | 64.8 | . | 63.8 | .
O=C(c1ccccc1)C(C(=O)N1CCc2ccccc2C1)n1ccccc1=O (stereo unspecified) | / | / | / | / | / | .
CC1CC(C)CN(CCCNC(=O)Cc2c(C(=O)O)[nH]c3ccccc23)C1 (stereo unspecified) | . | . | . | . | . | .
CCOC(=O)c1cccc(NC(=O)CSc2nc(N)cc(N)n2)c1 | . | . | 64 | . | 78 | .
OC(CN1CCN(Cc2ccc3c(c2)OCO3)CC1)c1c[nH]c2ccccc12 (stereo unspecified) | . | . | . | . | . | .
CC1=Nc2ccccc2N=C(NC(=O)CSc2nnnn2-c2ccccc2)C1c1ccccc1 (stereo unspecified) | . | . | 79.4 | . | 95.0 | .
CC(C)(c1ccccc1)c1ccc(OCCCNCCO)cc1 | . | . | . | . | . | .
Cc1nn(C(=O)c2ccco2)c(C)c1Sc1ccc(Cl)cc1 | / | / | / | / | / | .
CCCCn1c(NCc2ccc3c(c2)OCO3)nc2ccccc21 | / | . | / | / | / | .
COc1cc(S(=O)(=O)NCc2ccccc2)ccc1F | . | . | 98 | 2.2 | . | .
CC(C)NCCCCOc1ccccc1-c1ccccc1 | / | / | / | / | / | .
COc1ccc(C2(C(=O)N3CCCC3)CCOCC2)cc1OC | . | . | . | . | . | .
O=c1c2ccc(Cl)cc2[nH]c(=S)n1CCC1=CCCCC1 | / | / | / | / | / | .
COc1cc(OC)c(S(=O)(=O)Nc2ccc(C)cn2)cc1NC(C)=O | / | / | / | / | / | .
Cc1ccccc1-c1nc(CS(=O)(=O)CC(=O)N(C)C2CCCCC2)c(C)o1 | . | . | 86.5 | . | . | .
Cc1[nH][nH]c(=O)c1C(c1ccc(-c2ccc(Cl)c(Cl)c2)o1)c1c(C)[nH][nH]c1=O | . | . | 59 | . | . | .
O=C(c1ccc(Cl)c(F)c1F)N1CCCC1 | . | . | . | . | . | .
O=c1oc2cc(O)ccc2c2oc3cc(O)ccc3c12 | / | / | / | / | / | .
CCCCCc1nc2sc3c(c2c(=O)n1N)CCC3 | / | . | / | / | / | .
SMILES | CYP2C19 act | MRP reversal | CYP2C19 inhib | CYP2C9 act | CYP2C9 inhib | MRP-1 activ
COc1ccccc1N(C(=O)NCc1ccccc1)C1=NCC(C)S1 (stereo unspecified) | . | . | . | . | 57 | .
CCN1CCc2c(C#N)c(N3CCOCC3)nc(NCc3ccccc3)c2C1 | . | . | . | . | 70 | .
CCOC(=O)c1c(C)[nH]c(C)c1C(=O)COC(=O)c1ccc(Cl)c(S(N)(=O)=O)c1 | . | . | 91.5 | . | . | .
COc1ccc(C)cc1-n1nnnc1SCC(=O)Nc1cc(C)on1 | / | . | / | / | / | .
CCOC(=O)CSc1nc2c(sc3ccccc32)c(=O)n1CCCN1CCOCC1 | . | . | . | . | 55.1 | .
Cn1c(=O)c2c(nc(SCC(=O)N3CCc4ccccc43)n2Cc2ccccc2)n(C)c1=O | . | . | . | . | . | /
